According to PubChem BioAssay AID485364 (National Center for Advancing Translational Sciences (NCATS), 2010):
“And” between values parts separate entries of the source, which are not always exact repeats. Identical values can stand only once. In all, about 360,000 compounds went through this assay and about 11,000 (3.1%) were called active. Not shown: some 4% with an inconclusive outcome. Calls come from the whole dose curve; as a rule, active = well fitted inhibition curve with a large enough effect; inconclusive = small, poorly fitted or top-dose-only effect; inactive = no such curve, though single readings can be large or run the other way. Shown is part of a subset that was picked to be rich in actives. Entries that show only a call come without a potency.

Target: Schistosoma mansoni thioredoxin glutathione reductase (TGR) (UniProt Q962Y6)
Assay: qHTS Assay for the Inhibitors of Schistosoma Mansoni Peroxiredoxins; note: nearly all actives have a fitted effect of over 60% in size
Settings: purified TGR, DTNB reduction, TNB absorbance 405 nm; series mostly up to 114 µM
Procedure, shortened: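 TGR 20 nM + NADPH 100 uM (dispensed conc.), cpd preinc 15 min RT; start with NADPH (500 uM addition) then DTNB (15 mM addition). Kinetic TNB absorbance, 405 nm filter. Four-parameter Hill fit across titration.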
Potency is the fitted concentration of half-maximal effect.

Row | SMILES | Potency
1 | COC(=O)C1=C(C)NC(=O)/C1=C/c1ccc(CNS(=O)(=O)c2ccc(C)cc2)o1 | 22.4 µM (active)
2 | CC(C)CNc1ncnc2c1nnn2C | inactive
3 | CN(C)CCOC(=O)C(c1ccccc1)C1(O)CCCC1 (stereo not drawn) | inactive
4 | CCc1ccc(S(=O)(=O)c2nnn3c2nc(N2CCN(CC)CC2)c2sccc23)cc1 | inactive
5 | COc1ccc([N+](=O)[O-])cc1NC(=O)COC(=O)/C=C/c1ccco1 | inactive
6 | O=C(CCN1CCCCC1)NCC(=O)Nc1ccc(Br)cc1C(=O)c1ccccc1 | inactive
7 | CCN(C(=O)CSc1nnc(C)n2c1cc1occc12)c1ccccc1 | inactive
8 | NC(=O)C1CCN(C(=O)/C(=C/c2ccco2)NC(=O)c2ccccc2)CC1 | inactive
9 | CCCOc1ccc(NC(=O)CC2C(=O)N(C)C(=S)N2Cc2ccc3c(c2)OCO3)cc1 (stereo not drawn) | inactive
10 | CC(=O)N1CCCc2ccc(NS(=O)(=O)c3ccc(F)cc3F)cc21 | inactive
11 | COc1ccccc1Nc1c2c(nc3ccc(NC(=O)/C=C/c4cc(OC)c(OC)c(OC)c4)cc13)CCCC2 | inactive
12 | CCOC(=O)c1ccc(NC(=O)CC2C(=O)N(c3ccccc3)C(=O)N2Cc2cccs2)cc1 (stereo not drawn) | inactive
13 | O=C(Cn1c(=O)n(-c2ccc(F)cc2)c(=O)c2sc3ccccc3c21)NC1CCCC1 | inactive
14 | COc1ccc(C2NC(=O)N(C)C3=C2C(=O)N(c2ccc(C(=O)O)cc2)C3)cc1 (stereo not drawn) | inactive
15 | O=c1cc(-c2ccccc2)n2c(SCc3ccccc3)nnc2[nH]1 | inactive
16 | CCc1ccccc1N1C(=O)CN(S(=O)(=O)CC)CC1(C)C(=O)NC1CCCCC1 (stereo not drawn) | inactive
17 | CCS(=O)(=O)c1cc([N+](=O)[O-])c(Sc2ccccc2N)s1 | 20 µM (active)
18 | COc1ccc(-c2noc(CSc3nc(C)cc(=O)[nH]3)n2)cc1OC | inactive
19 | Cc1ccc(CNC(=O)C2(C(F)(F)F)C/C(=C\Cc3ccccc3)CCCO2)o1 (stereo not drawn) | 20 µM (active)
20 | CCCCc1nn2c(=O)cc(COC(=O)c3cccc(NC(=O)COc4ccccc4)c3)nc2s1 | inactive
21 | CCC(C)Nc1oc(-c2ccc(COc3ccc(Cl)cc3)o2)nc1C#N (stereo not drawn) | inactive
22 | CC1CN(S(=O)(=O)c2ccc(C(=O)Nc3sccc3C(N)=O)cc2)CC(C)O1 (stereo not drawn) | inactive
23 | COc1ccc(S(=O)(=O)N2CCC(C(=O)N3CCOCC3)CC2)cc1OC | 79.4 µM (active)
24 | CCCCOC(=O)CSc1ncnc2sc3c(c12)CCC(C)C3 (stereo not drawn) | inactive
25 | Cc1c(-c2ccccc2)cn2c1-c1ccc(C)n1CC2 | 35.5 µM (active)
26 | CCOc1ccccc1CNC(=O)C1CCCN(S(=O)(=O)c2ccc3c(ccn3C)c2)C1 (stereo not drawn) | inactive

Row | SMILES | Potency
27 | COc1cccc(CNCc2c(C(=O)O)n(Cc3ccc(C)cc3)c3cc(C)ccc23)c1OC | inactive
28 | Fc1ccccc1/C=C1\CCCC2=C1Nc1ncnn1C2c1ccccc1F (stereo not drawn) | 1.26 µM (active)
29 | COc1ccc(-c2onc(C)c2C)cc1S(=O)(=O)NCc1cccs1 | inactive
30 | O=C(Nc1nnc(C2CC(=O)N(c3ccc(Cl)cc3)C2)s1)c1ccco1 (stereo not drawn) | inactive
31 | COc1ccccc1NC(=O)CN1C(=O)c2ccccc2Sc2ccc(C(=O)N3CCCC3)cc21 | inactive
32 | CCOC(=O)c1c(S(=O)(=O)N2CCCC(C(=O)NCc3ccc(F)cc3)C2)c(C)n(CC)c1C (stereo not drawn) | inactive
33 | CN(C)CCCn1c(-c2ccc(Cl)cc2)csc1=Nc1ccccc1 | inactive
34 | COC(=O)c1cnc(N2CCN(c3ccccc3OC)CC2)c2ccccc12 | inactive
35 | Fc1ccc(CN2CCc3nc(Nc4ccccc4)ncc3C2)cc1F | inactive
36 | O=C(NNC(=O)c1ccco1)Nc1ccccc1 | inactive
37 | CC(C)N(Cc1nnc(-c2ccccc2Br)o1)C(=O)c1cc(Cl)nc2ccccc12 | inactive
38 | CSCC(NS(=O)(=O)c1ccc(C)cc1)C(=O)O (stereo not drawn) | inactive
39 | COc1ccc(Cl)cc1NC(=O)C(C)Sc1nc2c(c(=O)[nH]1)CCCC2 (stereo not drawn) | inactive
40 | O=C(Nc1ccc(Cl)cc1)C1c2cccc[n+]2CC(=O)N1Cc1ccc2c(c1)OCO2 (stereo not drawn) | 20 µM (active)
41 | CC(=O)Nc1ccc(NS(=O)(=O)c2ccc3c(c2)NC(=O)CC(=O)N3)cc1 | inactive
42 | Cc1nc(-c2ccccc2)sc1C(=O)/C=C/N(C)C | inactive
43 | COc1ccc(OC)c(NC(=S)N2CCc3ccccc3C2)c1 | inactive
44 | CCOc1ccc(-n2c(SCC(N)=O)nnc2-c2ccco2)cc1 | inactive
45 | CC(C)C(=O)NCC(c1cccs1)S(=O)(=O)c1ccc(F)cc1 (stereo not drawn) | inactive
46 | COc1ccc(CCN2C(=O)N(c3cccc(OC)c3)C(=O)C2CC(=O)Nc2ccccc2)cc1 (stereo not drawn) | inactive
47 | Cc1ccc(-c2nc3ccccn3c2Nc2c(C)cccc2C)o1 | inactive
48 | Cc1ccc(C)n1NC(=O)c1ccc([N+](=O)[O-])cc1 | inactive
49 | O=C(/C=C/c1ccc(Cl)cc1Cl)c1cccnc1 | 8.91 µM (active)
50 | COc1cccc(CNc2nccn(-c3ccc(OC)c(OC)c3)c2=O)c1 | inactive
51 | O=c1cc(CO)oc(C(Nc2cccc([N+](=O)[O-])c2)c2ccccn2)c1O (stereo not drawn) | 50.1 µM (active)
52 | CN1c2ccc(C=O)c3c(C=O)ccc(c23)N(C)C1(C)C | 35.5 µM (active)

Row | SMILES | Potency
53 | CCC(=O)N1CCc2cc(Br)cc(S(=O)(=O)CCC(=O)N3CCN(c4ccc(F)cc4)CC3)c21 | inactive
54 | Cc1ccc2nc(SCC(=O)N3CC(C)OC(C)C3)nc(=O)n2c1 (stereo not drawn) | inactive
55 | O=C(c1ccco1)N(Cc1nc2ccccc2c(=O)[nH]1)C1CCCC1 | inactive
56 | CC1CCCN(c2csc3ccc(F)cc3c2=O)C1 (stereo not drawn) | inactive
57 | CCCNC(=O)c1ccc(Cn2c(SCC(N)=O)nc3ccccc3c2=O)cc1 | inactive
58 | O=C(COC(=O)c1cnc(Cl)c(Cl)c1)NCc1ccco1 | inactive
59 | O=[N+]([O-])c1c(NCCO)cc(Sc2nc3ccccc3s2)c2nonc12 | 0.1 µM (active)
60 | Cc1nnc(SCc2cc(=O)c3cc(F)ccc3[nH]2)n1C | inactive
61 | CCOC(=O)c1c(C)n(S(=O)(=O)c2ccc(C)cc2C)c2ccc(NS(=O)(=O)c3ccc(C)cc3C)cc12 | inactive
62 | CN(C)S(=O)(=O)c1cccc(NC(=O)COC(=O)/C=C/c2cccs2)c1 | inactive
63 | CCOc1ccccc1NC(=O)Cn1nnc(C(=O)Nc2ccc(C)c(C)c2)c1N | inactive
64 | CS(=O)(=O)Nc1cccc(C2=NN(S(=O)(=O)c3ccccc3)C(c3cccs3)C2)c1 (stereo not drawn) | inactive
65 | Cn1c(SCC(=O)N2CCCC2)nnc1-c1cccs1 | inactive
66 | Cc1ccc(Cl)cc1NC(=O)C(C)n1nnc2sc(-c3ccccc3)cc2c1=O (stereo not drawn) | inactive
67 | O=C(NCCCN1CCOCC1)c1ccc([N+](=O)[O-])cc1[N+](=O)[O-] | inactive
68 | O=C(COc1ccc(Cl)cc1)N(Cc1ccco1)Cc1ccco1 | inactive
69 | Cc1ccc(CN2CCC(CNC(=O)c3cnn(-c4ccccc4Cl)c3C3CCN(C(=O)OC(C)(C)C)CC3)CC2)cc1 | inactive
70 | O=C(NC(=S)NC1CCCCC1)c1ccc(Cl)cc1 | inactive
71 | O=C(Nc1ccc(OC(F)(F)F)cc1)C1CCCN(S(=O)(=O)c2ccc(Br)s2)C1 (stereo not drawn) | inactive
72 | Cc1oc(-c2ccccc2)nc1Cn1c(SCc2cccc(C(F)(F)F)c2)nc2cccnc21 | inactive
73 | COc1ccc(-c2cn(-c3ccc(C)cc3)c(=O)n2CC(=O)Nc2ccc(OC)c(OC)c2)cc1 | inactive
74 | COC(=O)c1ccccc1NC(=O)C(Cc1ccccc1)N1Cc2ccccc2C1=O (stereo not drawn) | inactive
75 | COc1ccccc1C(=O)Nn1cnnc1 | inactive
76 | O=C(NN1C(=O)C2C3C=CC(O3)C2C1=O)c1ccncc1 (stereo not drawn) | 20 µM (active)
77 | CCc1ccc(NC(=O)CN2C(=O)CCSc3ccc(S(=O)(=O)N4CCCC4)cc32)cc1 | inactive
78 | Cc1cc(C)n2nc(C(=O)NC(C)(C)C)nc2n1 | inactive

Row | SMILES | Potency
79 | CC(C)=C1C2CCC1C1C(=O)N(NC(=O)c3ccco3)C(=O)C21 (stereo not drawn) | inactive
80 | CN(c1ccccc1)S(=O)(=O)c1ccc(Cl)c(C(=O)OCC(=O)NCc2ccco2)c1 | 22.4 µM (active)
81 | Cc1[nH]c2ccccc2c1C(c1ccccc1)c1cccs1 (stereo not drawn) | inactive
82 | Cc1ccc(-c2cn3c(n2)sc2cc(C(=O)NCc4cccs4)ccc23)c(C)c1 | inactive
83 | COc1ccc(C(=O)CC2C(=O)N(C)C(=O)N(C)C2=O)cc1 | 25.1 µM (active)
84 | Cc1cccc(NC(=O)Cn2cc(S(=O)(=O)Cc3ccccc3Cl)c3ccccc32)c1 | inactive
85 | O=C(C1CCN(Cc2ccc(Cl)cc2)CC1)N1CCN(Cc2ccc3c(c2)OCO3)CC1 | inactive
86 | CCOc1ccc(N(CC)C(=O)c2cc3c(=O)oc4ccccc4c3s2)cc1 | inactive
87 | COc1ccc(C(=O)NCc2nnc(SCCOc3ccccc3)n2C)cc1 | inactive
88 | Cc1cc(C)n2nc(CNS(=O)(=O)c3c(F)c(F)c(F)c(F)c3F)nc2n1 | 17.8 µM (active)
89 | Cc1cc(-c2ccc(/C=N/n3cnnc3)o2)c([N+](=O)[O-])cc1C | 35.5 µM (active)
90 | O=C(CCn1nnc2ccccc21)OCC(=O)c1ccc([N+](=O)[O-])cc1 | inactive
91 | COc1cc(/C=N/Nc2ccc(C)cc2)cc(Br)c1O | 10 µM (active)
92 | CCc1cccc(NC(=O)CN(c2ccc(C)c(C)c2)S(=O)(=O)c2ccsc2C(=O)OC)c1 | inactive
93 | O=C(NC1CC(=O)N(c2ccc(Cl)cc2)C1)C1CCCC1 (stereo not drawn) | inactive
94 | COc1cc(C(=O)N2CCN(C(=O)COc3cccc(C)c3)CC2)cc(OC)c1OC | inactive
95 | CC(=O)c1c(C)n(S(=O)(=O)c2ccc(Cl)cc2)c2ccc(NS(=O)(=O)c3ccc(Cl)cc3)cc12 | inactive
96 | O=C(NN1C(=O)C2C3C=CC(C4CC34)C2C1=O)c1ccc(Cl)cc1 (stereo not drawn) | inactive
97 | COc1cccc(S(=O)(=O)NCc2ccc(C(=O)NCc3ccccn3)cc2)c1 | inactive
98 | Cc1ccc(CNC(=O)c2ccc(CS(=O)Cc3cccc(Cl)c3)o2)cc1 (stereo not drawn) | 35.5 µM (active) and 25.1 µM (active)
99 | CCN(CC)P(=O)(/C(Cl)=C\Nc1c(C)n(C)n(-c2ccccc2)c1=O)N(CC)CC | 89.1 µM (active)
100 | COc1cccc(N2CCN(S(=O)(=O)c3ccc4c(c3)CCCN4C(C)=O)CC2)c1 | inactive
101 | Cc1ccccc1-c1nc2cc(NC(=O)c3cccc(OCCC(C)C)c3)ccc2o1 | inactive
102 | CCCS(=O)(=O)c1ncc(Cl)c(C(=O)Nc2scc(-c3ccccc3)c2C(=O)OCC)n1 | 2 µM (active)
103 | O=C(NCc1ccco1)C1CCCN(S(=O)(=O)c2cnc[nH]2)C1 (stereo not drawn) | inactive
